Among the data in article PMC7862700, “An all-to-all approach to the identification of sequence-specific readers for epigenetic DNA modifications on cytosine” are binding signal values, retold here.

Common to all, as to assay: DAPPL (digital affinity profiling via proximity ligation, sequencing); 10 mM Tris-HCl pH 7.5, 50 mM NaCl, 1 mM DTT, 4% glycerol, room temperature, 30 min; GST-TFs on glutathione beads, 16-mer random dsDNA library, 0.1% formaldehyde crosslink after washing; high values mean tight binding
One assay deals with HSF1 (Homo sapiens, UniProt Q00613 1-529). The settings on record: protein: recombinant; tags: N-terminal GST; chain copies: 3; dsDNA, one strand shown. A digest of the protocol: (§1)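 A tag-only sample was pooled with DNA-barcoded human transcription factors that had been expressed in yeast as GST fusions and captured on glutathione beads. The pools were incubated for 30 min at room temperature with 200 nmole of a random double-stranded 16-mer DNA library in Tris/NaCl/DTT/glycerol buffer, then washed, crosslinked with 0.1% formaldehyde, proximity-ligated (BsaI/T4 ligase, 1 h, 37 °C), PCR-amplified and sequenced on an Illumina NextSeq500. Binding signal is each hexamer's read frequency for a factor divided by its frequency for the tag-only sample.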
Sequence of HSF1 (Q00613 whole entry, the tested form may be a part): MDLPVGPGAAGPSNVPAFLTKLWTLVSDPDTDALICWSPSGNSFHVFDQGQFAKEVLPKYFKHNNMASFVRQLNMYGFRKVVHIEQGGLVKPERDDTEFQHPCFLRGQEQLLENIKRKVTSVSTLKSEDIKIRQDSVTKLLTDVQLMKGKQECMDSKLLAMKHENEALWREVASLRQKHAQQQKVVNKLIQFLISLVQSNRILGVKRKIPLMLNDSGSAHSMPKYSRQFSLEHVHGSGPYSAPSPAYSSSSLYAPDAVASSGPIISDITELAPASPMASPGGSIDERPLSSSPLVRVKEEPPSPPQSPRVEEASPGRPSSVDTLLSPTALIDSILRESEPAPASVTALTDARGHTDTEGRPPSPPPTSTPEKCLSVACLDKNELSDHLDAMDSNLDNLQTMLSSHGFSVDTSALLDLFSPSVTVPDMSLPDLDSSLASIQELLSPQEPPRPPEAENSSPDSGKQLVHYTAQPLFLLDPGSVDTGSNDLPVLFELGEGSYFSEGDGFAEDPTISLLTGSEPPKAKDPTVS

The target of the next assay is T1, SPIC (Homo sapiens, UniProt Q8N5J4 1-248).
T1 sequence: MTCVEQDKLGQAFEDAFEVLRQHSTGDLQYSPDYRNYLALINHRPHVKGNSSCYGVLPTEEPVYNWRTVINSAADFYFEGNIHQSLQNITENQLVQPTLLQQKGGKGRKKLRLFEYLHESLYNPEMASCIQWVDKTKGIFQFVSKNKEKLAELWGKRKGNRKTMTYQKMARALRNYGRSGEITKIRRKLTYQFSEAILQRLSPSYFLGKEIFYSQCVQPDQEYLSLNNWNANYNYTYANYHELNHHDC
The following applies: protein: recombinant; tags: N-terminal GST; dsDNA, one strand shown. In short, it runs like this:
as §1

The target in the next assay is CRX (Homo sapiens, UniProt O43186 1-299). The settings on record: protein: recombinant; tags: N-terminal GST; dsDNA, one strand shown. In short, it runs like this: as §1
Sequence of CRX (O43186 whole entry): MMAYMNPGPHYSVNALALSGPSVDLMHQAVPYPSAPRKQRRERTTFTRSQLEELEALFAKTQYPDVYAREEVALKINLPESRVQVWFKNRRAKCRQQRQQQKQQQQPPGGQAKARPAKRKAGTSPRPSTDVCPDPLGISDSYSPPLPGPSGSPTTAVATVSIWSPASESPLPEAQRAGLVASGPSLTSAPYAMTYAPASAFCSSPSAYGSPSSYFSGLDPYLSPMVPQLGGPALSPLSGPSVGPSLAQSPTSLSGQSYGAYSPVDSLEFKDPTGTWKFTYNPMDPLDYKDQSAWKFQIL
In a further assay the target is ELF1 (Homo sapiens, UniProt P32519 1-619). The following applies: protein: recombinant; tags: N-terminal GST; dsDNA, one strand shown. In short, it runs like this:
as §1

Another assay deals with T2, EHF (Homo sapiens, UniProt Q9NZC4 1-300).
T2 sequence: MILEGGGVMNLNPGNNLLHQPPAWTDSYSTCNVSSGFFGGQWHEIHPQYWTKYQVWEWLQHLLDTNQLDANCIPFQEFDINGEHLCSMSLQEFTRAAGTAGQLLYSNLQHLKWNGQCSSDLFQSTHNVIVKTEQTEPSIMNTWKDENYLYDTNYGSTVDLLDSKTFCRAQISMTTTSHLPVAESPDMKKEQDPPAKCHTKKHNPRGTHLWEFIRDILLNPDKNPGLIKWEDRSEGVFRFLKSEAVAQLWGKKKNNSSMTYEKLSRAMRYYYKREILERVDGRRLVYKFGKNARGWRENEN
The following applies: protein: recombinant; tags: N-terminal GST; dsDNA, one strand shown. A digest of the protocol: as §1

The target in the next assay is T3, ELK4 (Homo sapiens, UniProt P28324-2 1-405).
T3 sequence: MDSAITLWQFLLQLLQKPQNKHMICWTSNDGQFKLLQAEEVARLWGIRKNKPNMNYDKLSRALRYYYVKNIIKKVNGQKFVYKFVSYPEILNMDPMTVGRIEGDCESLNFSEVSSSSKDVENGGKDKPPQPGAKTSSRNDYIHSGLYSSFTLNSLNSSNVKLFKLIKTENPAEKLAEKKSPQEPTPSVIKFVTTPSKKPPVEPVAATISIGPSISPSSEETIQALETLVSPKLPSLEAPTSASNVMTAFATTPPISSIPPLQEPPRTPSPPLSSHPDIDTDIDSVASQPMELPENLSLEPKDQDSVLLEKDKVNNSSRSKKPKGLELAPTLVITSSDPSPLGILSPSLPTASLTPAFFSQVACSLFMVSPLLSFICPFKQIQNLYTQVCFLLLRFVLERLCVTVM
The settings on record: protein: recombinant; tags: N-terminal GST; dsDNA, one strand shown. A digest of the protocol:
as §1

A further assay concerns the target T4, ETV2 (Homo sapiens, UniProt O00321 1-342).
T4 sequence: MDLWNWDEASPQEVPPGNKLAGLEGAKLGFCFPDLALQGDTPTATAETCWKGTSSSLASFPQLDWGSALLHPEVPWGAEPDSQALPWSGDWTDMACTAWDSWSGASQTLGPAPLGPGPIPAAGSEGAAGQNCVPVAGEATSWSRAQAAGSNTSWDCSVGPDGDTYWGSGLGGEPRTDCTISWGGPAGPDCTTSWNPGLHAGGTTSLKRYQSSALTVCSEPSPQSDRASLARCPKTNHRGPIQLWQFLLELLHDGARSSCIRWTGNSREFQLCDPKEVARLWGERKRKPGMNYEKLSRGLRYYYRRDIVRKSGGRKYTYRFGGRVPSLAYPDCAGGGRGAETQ
The settings on record: protein: recombinant; tags: N-terminal GST; dsDNA, one strand shown. A digest of the protocol:
as §1

Another assay deals with T5, ERF (Homo sapiens, UniProt P50548 1-548).
T5 sequence: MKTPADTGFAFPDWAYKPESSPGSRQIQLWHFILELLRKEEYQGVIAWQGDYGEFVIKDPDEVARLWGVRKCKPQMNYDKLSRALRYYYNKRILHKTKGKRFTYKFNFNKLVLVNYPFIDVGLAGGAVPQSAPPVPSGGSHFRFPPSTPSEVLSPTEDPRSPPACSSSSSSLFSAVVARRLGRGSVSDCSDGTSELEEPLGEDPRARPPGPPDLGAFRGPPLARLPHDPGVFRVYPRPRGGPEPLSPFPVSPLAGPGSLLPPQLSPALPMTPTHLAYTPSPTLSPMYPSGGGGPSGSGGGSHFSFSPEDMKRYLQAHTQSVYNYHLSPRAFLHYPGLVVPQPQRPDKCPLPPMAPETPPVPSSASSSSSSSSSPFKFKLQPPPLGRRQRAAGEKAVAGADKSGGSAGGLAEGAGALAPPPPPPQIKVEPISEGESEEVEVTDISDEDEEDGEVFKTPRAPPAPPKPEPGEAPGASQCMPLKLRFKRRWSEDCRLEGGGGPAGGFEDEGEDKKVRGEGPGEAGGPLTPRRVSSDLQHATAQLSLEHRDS
The following applies: protein: recombinant; tags: N-terminal GST; dsDNA, one strand shown. A digest of the protocol:
as §1

A further assay concerns the target SPIB (Homo sapiens, UniProt Q01892 1-262). The following applies: protein: recombinant; tags: N-terminal GST; dsDNA, one strand shown. In short, it runs like this:
as §1

In another assay the target is ELF4 (Homo sapiens, UniProt Q99607 1-663). The settings on record: protein: recombinant; tags: N-terminal GST; dsDNA, one strand shown. In short, it runs like this: as §1
Sequence of ELF4 (Q99607 whole entry): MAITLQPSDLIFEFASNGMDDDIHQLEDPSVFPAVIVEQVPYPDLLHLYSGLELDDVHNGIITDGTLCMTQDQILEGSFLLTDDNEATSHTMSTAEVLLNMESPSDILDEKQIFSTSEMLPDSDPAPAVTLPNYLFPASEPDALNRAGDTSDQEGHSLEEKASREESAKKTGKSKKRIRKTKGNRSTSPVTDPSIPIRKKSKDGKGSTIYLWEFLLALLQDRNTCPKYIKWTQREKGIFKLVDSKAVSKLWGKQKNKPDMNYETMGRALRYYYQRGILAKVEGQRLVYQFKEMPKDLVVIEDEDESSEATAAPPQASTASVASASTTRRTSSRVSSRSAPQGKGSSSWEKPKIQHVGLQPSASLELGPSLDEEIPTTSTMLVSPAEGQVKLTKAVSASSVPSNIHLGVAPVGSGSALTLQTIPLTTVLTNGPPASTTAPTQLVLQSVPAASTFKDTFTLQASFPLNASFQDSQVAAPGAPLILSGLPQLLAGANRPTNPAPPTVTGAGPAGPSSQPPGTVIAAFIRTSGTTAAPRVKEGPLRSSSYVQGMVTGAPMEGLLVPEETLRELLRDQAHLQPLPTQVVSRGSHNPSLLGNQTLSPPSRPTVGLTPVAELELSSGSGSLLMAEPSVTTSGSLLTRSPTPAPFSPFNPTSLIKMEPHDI
The next assay deals with ETV6 (Homo sapiens, UniProt P41212 1-452). The following applies: protein: recombinant; tags: N-terminal GST; dsDNA, one strand shown. In short, it runs like this:
as §1

Sequence of SPIB (Q01892 whole entry): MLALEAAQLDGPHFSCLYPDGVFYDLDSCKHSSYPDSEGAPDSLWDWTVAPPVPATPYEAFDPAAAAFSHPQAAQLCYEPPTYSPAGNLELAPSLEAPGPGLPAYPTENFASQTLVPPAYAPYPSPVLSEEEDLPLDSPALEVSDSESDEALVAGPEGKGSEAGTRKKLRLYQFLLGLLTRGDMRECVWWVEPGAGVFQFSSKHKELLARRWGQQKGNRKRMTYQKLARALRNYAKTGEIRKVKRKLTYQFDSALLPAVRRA
Sequence of ELF1 (P32519 whole entry): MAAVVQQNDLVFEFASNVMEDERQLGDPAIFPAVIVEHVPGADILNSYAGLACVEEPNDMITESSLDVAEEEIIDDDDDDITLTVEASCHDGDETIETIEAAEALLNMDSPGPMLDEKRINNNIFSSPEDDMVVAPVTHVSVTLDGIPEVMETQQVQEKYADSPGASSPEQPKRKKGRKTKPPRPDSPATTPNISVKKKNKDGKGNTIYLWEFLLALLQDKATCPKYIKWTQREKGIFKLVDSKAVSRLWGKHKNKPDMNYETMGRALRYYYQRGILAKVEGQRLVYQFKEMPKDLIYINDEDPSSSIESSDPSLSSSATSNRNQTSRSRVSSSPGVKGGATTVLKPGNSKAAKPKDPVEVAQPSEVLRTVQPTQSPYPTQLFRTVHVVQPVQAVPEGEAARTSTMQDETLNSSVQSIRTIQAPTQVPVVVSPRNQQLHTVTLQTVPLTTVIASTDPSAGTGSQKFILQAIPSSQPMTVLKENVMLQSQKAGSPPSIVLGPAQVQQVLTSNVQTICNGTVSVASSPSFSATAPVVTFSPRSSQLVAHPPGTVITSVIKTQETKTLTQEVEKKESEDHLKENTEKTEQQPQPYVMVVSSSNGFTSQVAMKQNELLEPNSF
Sequence of ETV6 (P41212 whole entry): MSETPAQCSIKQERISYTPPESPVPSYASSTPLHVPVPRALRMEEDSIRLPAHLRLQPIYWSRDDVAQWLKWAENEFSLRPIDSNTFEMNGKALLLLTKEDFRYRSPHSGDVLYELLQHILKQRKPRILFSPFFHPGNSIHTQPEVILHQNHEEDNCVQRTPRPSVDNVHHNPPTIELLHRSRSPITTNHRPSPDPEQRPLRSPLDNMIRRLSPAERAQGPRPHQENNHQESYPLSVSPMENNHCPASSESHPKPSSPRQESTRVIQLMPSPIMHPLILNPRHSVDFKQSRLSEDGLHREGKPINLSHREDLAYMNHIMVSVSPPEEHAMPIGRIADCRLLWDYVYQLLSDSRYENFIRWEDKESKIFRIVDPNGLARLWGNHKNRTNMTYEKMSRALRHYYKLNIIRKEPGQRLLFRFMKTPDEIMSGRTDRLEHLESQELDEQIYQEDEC

For TCGAAG, the binding signal with HSF1 is 1.57 fold enrichment (6-mer frequency, TF over GST control); in the assay with SPIC it was 1.02 fold enrichment (6-mer frequency, TF over GST control); with CRX, 1.09 fold enrichment (6-mer frequency, TF over GST control).

Turning to CATTAG, the binding signal in the assay with ELF1 is 1.05 fold enrichment (6-mer frequency, TF over GST control); in the assay with EHF, 1 fold enrichment (6-mer frequency, TF over GST control); with HSF1 it was 1.07 fold enrichment (6-mer frequency, TF over GST control); in the assay with ELK4 it was 1.1 fold enrichment (6-mer frequency, TF over GST control); with ETV2, 1.03 fold enrichment (6-mer frequency, TF over GST control); with CRX, 1.26 fold enrichment (6-mer frequency, TF over GST control). For the same sequence, the binding signal with ERF is 1.01 fold enrichment (6-mer frequency, TF over GST control).

On to GATAAA, for which the binding signal in the assay with SPIB is 1.04 fold enrichment (6-mer frequency, TF over GST control); in the assay with HSF1, 1.21 fold enrichment (6-mer frequency, TF over GST control); with ELF4 it was 1.01 fold enrichment (6-mer frequency, TF over GST control); with ELK4, 1.02 fold enrichment (6-mer frequency, TF over GST control); in the assay with ETV2, 1.12 fold enrichment (6-mer frequency, TF over GST control); with CRX, 1.55 fold enrichment (6-mer frequency, TF over GST control). Also, the binding signal with ETV6 was 1 fold enrichment (6-mer frequency, TF over GST control).
